Data taken from the supplement of paper PMC10338343.
± gives the standard deviation. Whole data set: some 8,200 sequences, median “pre-steady-state target cleavage rate” near 0.024, cut for the highest 2% near 1.3. What follows is part of a selection rich in the highest values, with near analogues and random picks from the rest.

Test system: MIWI (PIWIL1) piRISC loaded with L1MC piRNA (30 nt)
Experiment: pre-steady-state target cleavage rate (min^-1); MIWI and MILI are mouse PIWI proteins and EfPiwi is from a freshwater sponge; tags in brackets are library labels; higher = faster piRNA-guided slicing of the target
Conditions: guide: L1MC piRNA 5'p-UAACUAAAUACUAUGCAAGCUGUAGGUCCU
Procedure: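 Cleave-'n-Seq: a library of target RNAs (target site embedded in constant flanks, ACAGCATTCCGCGTTAGTGATATCCG... 5' flank; DNA-blocked outside the site) at 0.1 nM was incubated with 1 nM active mouse MILI or MIWI piRISC (synthetic 5'-monophosphorylated piRNA guide) with or without 500 nM mouse GTSF1 at 33 °C for 1 min to 16 h. Uncleaved targets were sequenced and normalised to non-target controls, and the pooled three trials were fitted to a burst-and-steady-state model to give the pre-steady-state cleavage rate (min^-1; k3 is constrained to at most 1e-4). Sequence is the target site only; target names encode pairing extent (gX:gY) and contiguous / 1-mismatch / 2-mismatch / bulge geometry. Fits with R² ≤ 0 are excluded.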

[1] = auxiliary factor: 500 nM mouse GTSF1
[2] = auxiliary factor: none (no GTSF1)

Sequence | pre-steady-state target cleavage rate [1] | pre-steady-state target cleavage rate [2]
AGGACCUACAGCUUGCAUAGUAUAUUCAAA | 0.419 ± 0.072 | 
UCCUGGAAGAGCUUGCAUAGUAUUUUGUUA | 0.704 ± 0.076 | 0.0231 ± 0.0062
UCCUCGUACAGCUUGCAUAGUAUUUAGAAA | 0.363 ± 0.029 | 0.00538 ± 0.0021
AGGUGGUACAGCUUGCAUAGUAUUUAGUUA | 1.36 ± 0.057 | 0.0811 ± 0.015
UCCACGAUCAGCUUGCAUAGUAUUUAGAAA | 0.444 ± 0.044 | 0.00814 ± 0.0028
AGGACCUACAGCUCUGCAUAGUAUUUAGUUA | 1.56 ± 0.1 | 0.0543 ± 0.014
AGGACCUACAGCUUGGUUAGUAUUUACAAA | 0.0786 ± 0.021 | 
UCCUGGAACAGCUUGCAUAGUACUUUAGUUA | 0.472 ± 0.036 | 0.00827 ± 0.0032
UGGACCUACAGCUUGCAUACUAUUUUCAAA | 0.0881 ± 0.021 | 
UCCUGGAACUCCUUGCAUAGUAUUUAGUUA | 0.46 ± 0.048 | 0.00821 ± 0.0033
UCGAGCUUCAGCUUGCAUAGUAUUUAGUUA | 1.12 ± 0.046 | 0.0555 ± 0.0099
UGGACCUACAGCCUUGCAUAGUAUUUAGUUA | 1.21 ± 0.081 | 0.0496 ± 0.0085
UCCUGGUACAGCUUGCAUAGUAUUCUAGUUA | 0.442 ± 0.092 | 0.00651 ± 0.0028
UCCUGGAUGUGCUAGCAUAGUAUAUAGUUA | 0.0106 ± 0.0042 | 
UGGACGUACAGCUUGCAUAGUAAUUAGUUA | 0.725 ± 0.048 | 0.0371 ± 0.0089
UGCACCUACAGCUUGCAUUGUAUUUAGUUA | 0.808 ± 0.057 | 0.0286 ± 0.0068
UCCUGGAUGUCCUUGCAUAGUAUAUUGUUA | 0.00947 ± 0.0039 | 
AGGACCAACAGCUUGCAUAGUAUAUAGUUA | 0.775 ± 0.054 | 0.0604 ± 0.013
UCCUGGUACUGCAUGCAUAGUAUUUAGUUA | 0.556 ± 0.045 | 0.00786 ± 0.0024
UCCUCCUACAGCUUGCAUAGUAUUUAGAUUA | 0.342 ± 0.031 | 0.0121 ± 0.0024
UGGACCUACAGCUUCAUAGUAUUUAGUUA | 1.36 ± 0.077 | 0.0221 ± 0.0047

Sequence | pre-steady-state target cleavage rate [1] | pre-steady-state target cleavage rate [2]
UGGACCAUACAGCUUGCAUAGUAUUUAGUUA | 1.3 ± 0.066 | 0.0868 ± 0.013
UCCUGGAUCUGCAUGCAUAGUAUUUAGUUA | 0.204 ± 0.024 | 0.00439 ± 0.002
UCCUGCUACAGCUUGCUUAGUAUAUAGUUA | 0.404 ± 0.038 | 0.0128 ± 0.0044
UGCUGCUACAGCUUGCAUAGUAUUUAGUUA | 1.55 ± 0.058 | 0.0595 ± 0.011
UCCACCUAGAGCUUGCAUAGUAUUUAGUUA | 0.593 ± 0.06 | 0.0282 ± 0.0051
UCGUCCUACAGCUUGCUUAGUAUUUAGUUA | 1.43 ± 0.047 | 0.0358 ± 0.0073
UCGACCUACAGCUUGCAUAGUAUUUAGUUU [g2:g28:cont:t1U] | 1.75 ± 0.067 | 0.158 ± 0.033
UGCACCUAGAGCUUGCAUAGUAUUUAGUUA | 1.2 ± 0.25 | 0.0155 ± 0.0045
UCCUCCUACAGCUUGCAUAGUAUCUUAGUUA | 0.96 ± 0.045 | 0.016 ± 0.0044
UCCUCCUACAGCUCUGCAUAGUAUUUAGUUA | 1.03 ± 0.044 | 0.0182 ± 0.0041
ACGACCUACAGCAUGCAUAGUAUUUAGUUA | 1.43 ± 0.053 | 0.082 ± 0.021
AGGCCCUACAGCUUGCAUAGUAUUUAGUUA | 1.15 ± 0.058 | 0.115 ± 0.018
UCGACCUACAGCUUGGUUAGUAUUUAGAAA | 0.224 ± 0.04 | 
UCGAGCCUACAGCUUGCAUAGUAUUUAGUUA | 1.46 ± 0.074 | 0.0844 ± 0.016
UCCACCAACAGCUUCCAUAGUAUUUAGUUA | 0.0426 ± 0.015 | 0.00399 ± 0.0017
UCCUGCUACAGCUUGCAUAGAAAUUAGUUA | 0.2 ± 0.021 | 0.00609 ± 0.0021
AGGACCUACACCUUGCAUAGUAUUAAGUUA | 0.627 ± 0.054 | 0.0334 ± 0.0069
UCCUCCUACAGCUUGCAUAGAAUUUACAAA | 0.295 ± 0.045 | 
UGUGACCUACAGCUUGCAUAGUAUUUAGUUA | 1.45 ± 0.063 | 0.0959 ± 0.018
UCCUGGAUCAGCUUGCAUAGAAUUUAGUUA | 0.258 ± 0.028 | 0.0291 ± 0.0088
AGGACGAACAGCUUGCAUAGUAUUUAGUUA | 1.27 ± 0.045 | 0.084 ± 0.016

Sequence | pre-steady-state target cleavage rate [1] | pre-steady-state target cleavage rate [2]
UCCACUCUACAGCUUGCAUAGUAUUUAGUUA | 0.884 ± 0.029 | 0.0688 ± 0.012
AGGACCUACAGCUGCAUAGUAUUUAGUUA | 1.15 ± 0.068 | 0.0107 ± 0.0029
UCCUCGUACAGCUUGCAUAGUAUUUAGUUA | 1.46 ± 0.043 | 0.0602 ± 0.01
UCCACCUACAGCUUGCAUAGUACUUUAGUUA | 0.447 ± 0.035 | 0.00964 ± 0.0027
UCCUGCUACAGCUUGCAUAGUUAUUACAAA | 0.0101 ± 0.0052 | 
AGGACCUACAGGUUGGAUAGUAUUUAGUUA | 1.24 ± 0.079 | 0.0408 ± 0.0067
UCGACCUACACCUUGCAUAGAAUUUAGUUA | 0.395 ± 0.07 | 0.0128 ± 0.0024
UCCACCUACAGCUUGCAUAGUAUUUAGUUG [g2:g27:cont:t1G] | 0.399 ± 0.047 | 0.0371 ± 0.0065
UCCUGGAUGAGCUUGAAUAGUAUUUAGUUA | 0.944 ± 0.045 | 0.0233 ± 0.007
UCCUGGUACAGCUUGCAUAGUAUUUAGCUA | 0.00692 ± 0.0039 | 
UCCUGGUACACCUUGCAUAGUAUUUAGUAA | 0.334 ± 0.078 | 0.0104 ± 0.0044
UCCUCCUCAGCUUGCAUAGUAUUUAGUUA | 1.05 ± 0.027 | 0.0482 ± 0.009
UCCACCUACAGCUUGCAUAGUAAAAAGAAA | 0.102 ± 0.028 | 
UGGACACUACAGCUUGCAUAGUAUUUAGUUA | 1.04 ± 0.063 | 0.0643 ± 0.0081
UGGACCUACAGCUUGCAAAGUAUUUAGUUA | 1.36 ± 0.058 | 0.0474 ± 0.0097
UGGACCUACAGCAAGCAUAGUAUUUAGAAA | 0.271 ± 0.031 | 
UCGACCUACAGCUUGGAUAGUAUUUAGAAA | 0.372 ± 0.044 | 0.00679 ± 0.002
AGGACGAUCAGCUUGCAUAGUAUUUAGAAA | 0.384 ± 0.061 | 0.0104 ± 0.0037
UGGACCAACAGCUUGCUUAGUAUUUAGUUA | 1.64 ± 0.092 | 0.0497 ± 0.01
